According to PubChem BioAssay (Tox21):
Results filed as inconclusive are left out. More than one record can exist for a structure, and the calls need not agree. Activity calls are given as the source filed them. The call rests on the fitted dose curve; in most records, active means well fitted curve in the direction sought with a large enough effect in the repeat runs; inconclusive means weak or mixed curves; inactive means no such curve, though single readings can be large; an effect the other way counts as inactive or inconclusive.

Experiments:
[1] = A CellTox Green Cytotoxicity Assay to monitor cytotoxicity in HEK293 cells - 40 hour (AID 1224871); further: nearly all actives have a fitted effect of over 45% in size; further: potency means the concentration at half of the fitted maximal effect
In short: (§1)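 Each value comes from one timepoint of a single continuous run in which HEK293 cells with CellTox Green were exposed to compound for up to 40 h at 37 C, dye fluorescence rising with cell death.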

[2] = qHTS RealTime-Glo MT Cell Viability Assay in HEK293 cells - 16 hour (AID 1224872); further: nearly all actives have a fitted effect of over 50% in size; further: potency means the concentration at half of the fitted maximal effect
In short: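 Homogeneous bioluminescent viability format in HEK293 cells (600 cells/well). Following 5 h at 37 C/5% CO2, 23 nL compound was pintooled; the signal was measured repeatedly during 40 h incubation.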

[3] = qHTS RealTime-Glo MT Cell Viability Assay in HepG2 cells - 8 hour (AID 1224873); further: nearly all actives have a fitted effect of over 55% in size; further: potency means the concentration at half of the fitted maximal effect
In short: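 Real-time viability: cells seeded at 600 per well together with NanoLuc and cell-permeant prosubstrate, compounds added after 5 h incubation. Luminescence tracked at 0, 8, 16, 24, 32 and 40 h of exposure.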

[4] = qHTS RealTime-Glo MT Cell Viability Assay in HEK293 cells - 40 hour (AID 1224874); details: RealTime-Glo luminescence; max response: stronger effect = lower value; further: nearly all actives have a fitted effect of over 50% in size; further: potency means the concentration at half of the fitted maximal effect
In short: (§2)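 qHTS format; HEK293 cells with NanoLuc/prosubstrate reagent, 37 C/5% CO2 for 5 h pre-dosing; compounds 23 nL in DMSO; luminescence at each time point reflects viable cells.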

[5] = A CellTox Green Cytotoxicity Assay to monitor cytotoxicity in HEK293 cells - 24 hour (AID 1224875); further: nearly all actives have a fitted effect of over 45% in size; further: potency means the concentration at half of the fitted maximal effect
In short: as §1

[6] = A CellTox Green Cytotoxicity Assay to monitor cytotoxicity in HepG2 cells - 16 hour (AID 1224876); further: nearly all actives have a fitted effect of over 45% in size; further: potency means the concentration at half of the fitted maximal effect
In short: (§3)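 Continuous culture of HepG2 cells with a membrane-impermeant DNA dye; rising fluorescence marks dead cells. Compound exposure lasted up to 40 h at 37 C, with reads every 8 h from 0 h.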

[7] = qHTS RealTime-Glo MT Cell Viability Assay in HepG2 cells - 32 hour (AID 1224877); further: nearly all actives have a fitted effect of over 55% in size; further: potency means the concentration at half of the fitted maximal effect
In short: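 Cell number in HepG2 cultures estimated from NanoLuc luminescence generated by metabolic reduction of a prosubstrate by living cells. The homogeneous, nonlytic format allowed repeated reads at 0, 8, 16, 24, 32 and 40 h of compound exposure.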

[8] = A CellTox Green Cytotoxicity Assay to monitor cytotoxicity in HepG2 cells - 24 hour (AID 1224878); further: nearly all actives have a fitted effect of over 45% in size; further: potency means the concentration at half of the fitted maximal effect
In short: as §3

[9] = A CellTox Green Cytotoxicity Assay to monitor cytotoxicity in HepG2 cells - 40 hour (AID 1224879); further: nearly all actives have a fitted effect of over 40% in size; further: potency means the concentration at half of the fitted maximal effect
In short: as §3

[10] = qHTS RealTime-Glo MT Cell Viability Assay in HEK293 cells - 0 hour (AID 1224880)
In short: as §2
On the % scale 0 is the no-effect control and ±100 the full control effect.

CCN(C(=O)c1cc(C)cc(OC[C@H](C)Nc2ccncc2)c1)C(C)C
inactive: Potency [1] | Potency [2] | Potency [3] | max response [4] -9.99% | Potency [5] | Potency [6] | Potency [7] | Potency [8] | Potency [9] | Potency [10]

CCCCCCCC[N+](CCCCCCCC)(CCCCCCCC)CCCCCCCC
active: Potency [1] 19.5 µM | Potency [2] 7.75 µM | Potency [3] 24.5 µM | Potency [4] 2.18 µM | Potency [5] 15.5 µM | Potency [6] 24.5 µM | Potency [7] 24.5 µM | Potency [8] 19.5 µM | Potency [9] 24.5 µM

c1ccc(CSCc2ccccc2)cc1
inactive: Potency [1] | Potency [2] | Potency [3] | max response [4] -5.29% | Potency [5] | Potency [6] | Potency [7] | Potency [8] | Potency [9] | Potency [10]

CCC(C)(C)C1CCCCC1OC(C)=O (configuration not stated)
inactive: Potency [1] | Potency [2] | Potency [3] | max response [4] 6.6% | Potency [5] | Potency [6] | Potency [7] | Potency [8] | Potency [9]

[Cl][Bi]([Cl])([c]1ccccc1)([c]1ccccc1)[c]1ccccc1
active: Potency [1] 24.4 µM | Potency [2] 4.87 µM | Potency [3] 10.9 µM | Potency [4] 1.94 µM | Potency [5] 27.4 µM | Potency [6] 10.9 µM | Potency [7] 6.88 µM | Potency [8] 7.71 µM

CN(C)CCCOC1(Cc2ccccc2)CCCCCC1
inactive: Potency [1] | Potency [2] | Potency [3] | max response [4] 0.0267% | Potency [5] | Potency [6] | Potency [7] | Potency [8] | Potency [9]

CC[C@H](c1ccc(O)cc1)[C@@H](CC)c1ccc(O)cc1
34.7 µM (active) and inactive: Potency [1]
inactive: Potency [2] | Potency [3] | Potency [5] | Potency [7]
active: Potency [4] 24.5 µM | Potency [6] 49 µM | Potency [8] 49 µM | Potency [9] 49 µM

CCOC(=O)O[C@H](C)OC(=O)c1ccc2c(c1)cc(C(=O)NC1CCN(C(C)C)CC1)n2Cc1cc(-c2ccc(Cl)s2)on1
active: Potency [1] 18.2 µM | Potency [2] 10.2 µM | Potency [3] 16.2 µM | Potency [4] 11.5 µM | Potency [5] 20.4 µM | Potency [6] 11.5 µM | Potency [7] 10.2 µM | Potency [8] 11.5 µM | Potency [9] 10.2 µM

CNC(=O)c1ccccc1
inactive: Potency [1] | Potency [2] | Potency [3] | max response [4] -8.54% | Potency [5] | Potency [6] | Potency [7] | Potency [8] | Potency [9] | Potency [10]

CN(C)C(=O)C1(N2CCCCC2)CCN(CC[C@@]2(c3ccc(Cl)c(Cl)c3)CN(C(=O)c3ccccc3)CCO2)CC1
active: Potency [1] 28.9 µM | Potency [2] 12.9 µM | Potency [3] 45.8 µM | Potency [4] 11.5 µM | Potency [5] 40.8 µM | Potency [6] 40.8 µM | Potency [7] 18.2 µM | Potency [8] 20.4 µM | Potency [9] 20.4 µM

CCCCC(CC)CN=C(N)NC(N)=NCCCCCCN=C(N)NC(N)=NCC(CC)CCCC (configuration not stated)
active: Potency [1] 8.49 µM | Potency [2] 6.74 µM | Potency [3] 19 µM | Potency [4] 4.25 µM | Potency [5] 7.56 µM | Potency [6] 8.49 µM | Potency [7] 8.49 µM | Potency [8] 9.52 µM | Potency [9] 8.49 µM

Oc1cc2ccccc2c2ccccc12
active: Potency [1] 15.5 µM | Potency [2] 6.92 µM | Potency [3] 11 µM | Potency [4] 11 µM | Potency [5] 19.5 µM | Potency [6] 13.8 µM | Potency [7] 11 µM | Potency [8] 11 µM

Cc1cccc(CN2CCN(C(c3ccccc3)c3ccc(Cl)cc3)CC2)c1 (configuration not stated)
inactive: Potency [1] | Potency [2] | Potency [3] | max response [4] -13.7% | Potency [5] | Potency [6] | Potency [7] | Potency [8] | Potency [9]

Cc1cccc(N(C)C(=S)Oc2ccc3c(c2)C2CCC3C2)c1 (configuration not stated)
inactive: Potency [1] | Potency [2] | Potency [3] | max response [4] -13.2% | Potency [5] | Potency [6] | Potency [7] | Potency [8] | Potency [9] | Potency [10]

COC(=O)c1cc(Cl)ccc1OC
inactive: Potency [1] | Potency [2] | Potency [3] | max response [4] 6.18% | Potency [5] | Potency [6] | Potency [7] | Potency [8] | Potency [9] | Potency [10]

OCCN1CCN(CC/C=C2/c3ccccc3Sc3ccc(C(F)(F)F)cc32)CC1
active: Potency [1] 26.8 µM | Potency [2] 19 µM | Potency [3] 23.9 µM | Potency [4] 19 µM | Potency [5] 26.8 µM | Potency [6] 23.9 µM | Potency [7] 15.1 µM | Potency [8] 16.9 µM | Potency [9] 13.4 µM

CCCCCOC(=O)CCCC
inactive: Potency [1] | Potency [2] | Potency [3] | max response [4] -0.909% | Potency [5] | Potency [6] | Potency [7] | Potency [8] | Potency [9] | Potency [10]

CCCCN1CCCC[C@H]1C(=O)Nc1c(C)cccc1C
inactive: Potency [1] | Potency [2] | Potency [3] | max response [4] -2.09% | Potency [5] | Potency [6] | Potency [7] | Potency [8] | Potency [9] | Potency [10]
